Measurements as given in the supplement of paper PMC6555819.

What was measured:
Test in all cases: PBM binding z-score (relative to random genomic background probes); higher = stronger binding; sequences stand for … in GC…GCGATTGACAGCGTAGAATGAAGG
[1] = system: FXR:RXRa (NR concentration 270 nM, RXRa partner concentration 90 nM)
Method in brief: (§1)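 The probes on custom Agilent 4×180K protein-binding microarrays were double-stranded, with 34-nt variable regions bearing direct-repeat seeds, single-nucleotide variants, half-site ablations and random human genomic background sequences. Incubation lasted 1 h with ligand-free nuclear receptor dimers in PBS pH 7.4, 2% milk, 0.02% Triton X-100, 1 mM DTT, 0.2 mg/mL BSA and 0.4 mg/ml salmon testes DNA. Antibodies against each partner (one per run) detected bound dimers, and fluorescence scans were regression-normalized. Binding z-scores take the random background probes as reference.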

[2] = system: LXRa:RXRa (NR concentration 270 nM, RXRa partner concentration 90 nM)
Method in brief: as §1

[3] = system: LXRa homodimer (NR concentration 270 nM)
Method in brief: as §1

[4] = system: LXRb:RXRa (NR concentration 270 nM, RXRa partner concentration 90 nM)
Method in brief: as §1

[5] = system: LXRb homodimer (NR concentration 270 nM)
Method in brief: as §1

[6] = system: PPARa:RXRa (NR concentration 270 nM, RXRa partner concentration 90 nM)
Method in brief: as §1

[7] = system: PPARg:RXRa (NR concentration 180 nM, RXRa partner concentration 90 nM)
Method in brief: as §1

[8] = system: PPARg:RXRa 270nM:90nM, anti-RXR (NR concentration 270 nM, RXRa partner concentration 90 nM)
Method in brief: as §1

[9] = system: PPARg:RXRa 30nM:10nM, anti-RXR (NR concentration 30 nM, RXRa partner concentration 10 nM)
Method in brief: as §1

[10] = system: PPARg:RXRa 90nM:30nM, anti-RXR (NR concentration 90 nM, RXRa partner concentration 30 nM)
Method in brief: as §1

[11] = system: PPARg:RXRa DBDmut IVT, anti-RXR (DBD mutation: RXRa K156A/R161A, NR concentration 270 nM, RXRa partner concentration 90 nM)
Method in brief: as §1

[12] = system: PPARg:RXRa IVT, anti-PPARg (NR concentration 270 nM, RXRa partner concentration 90 nM)
Method in brief: as §1

[13] = system: PPARg DBDmut:RXRa IVT, anti-PPARg (DBD mutation: PPARg1 K132A/R137A, NR concentration 270 nM, RXRa partner concentration 90 nM)
Method in brief: as §1

[14] = system: PPARg DBDmut IVT, anti-PPARg (DBD mutation: PPARg1 K132A/R137A, NR concentration 270 nM)
Method in brief: as §1

[15] = system: PPARg homodimer (NR concentration 180 nM)
Method in brief: as §1

[16] = system: PXR:RXRa (NR concentration 270 nM, RXRa partner concentration 90 nM)
Method in brief: as §1

[17] = system: PXR homodimer (NR concentration 270 nM)
Method in brief: as §1

[18] = system: RARa:RXR (NR concentration 270 nM, RXRa partner concentration 90 nM)
Method in brief: as §1

[19] = system: RARa homodimer (NR concentration 270 nM)
Method in brief: as §1

[20] = system: RARb:RXRa (NR concentration 270 nM, RXRa partner concentration 90 nM)
Method in brief: as §1

Row | Sequence | PBM binding z-score [1] | PBM binding z-score [2] | PBM binding z-score [3] | PBM binding z-score [4] | PBM binding z-score [5] | PBM binding z-score [6] | PBM binding z-score [7] | PBM binding z-score [8] | PBM binding z-score [9] | PBM binding z-score [10] | PBM binding z-score [11] | PBM binding z-score [12] | PBM binding z-score [13] | PBM binding z-score [14] | PBM binding z-score [15] | PBM binding z-score [16] | PBM binding z-score [17] | PBM binding z-score [18] | PBM binding z-score [19] | PBM binding z-score [20]
1 | TAGCCCAGGTCATTCAGGGGCCAGTATAGAAAGC | 5.03 | 4.14 | 0.808 | 2.98 | 0.952 | 3.9 | 2.2 | 2.46 | 0.688 | 1.57 | 0.643 | 2.16 | -0.0273 | 0.498 | 2.32 | 3.28 | 0.378 | 3.94 | 0.0689 | 3.67
2 | CCTACTGGGCCATAAGGTCATTGATATCAACGTT | 3.03 | 3.09 | 1.89 | 3.17 | 0.0476 | 4.14 | 4.49 | 4.98 | 3.38 | 4.64 | 4.4 | 5.28 | 0.506 | 0.0496 | 2.03 | 3.98 | 1.97 | 4.25 | 1.27 | 3.43
3 | CAAACTAGTTCACCGGAAGGTCAAAGTCCGCATG | 4.43 | 4.89 | 4.71 | 4.6 | 1.66 | 4.24 | 1.87 | 2.85 | 0.587 | 1.95 | 2.4 | 2.7 | 0.634 | 0.566 | 3.3 | 5.22 | 3 | 5.72 | 1.73 | 4.36
4 | CCTACTGGGCCACGGAAGGTCATTGATTCAGTGA | 1.94 | 2.96 | 2.27 | 2.25 | -0.194 | 3.5 | 3.4 | 3.37 | 1.05 | 2.35 | 4.56 | 5.51 | -0.609 | -0.824 | 1.7 | 3.57 | 0.303 | 3.15 | 0.0822 | 3
5 | CCTCGGAGGACAGAAGGGCAGAGCTGTCCGCTTT | -0.424 | -0.658 | -0.967 | -0.952 | -1.04 | -1.11 | -0.572 | -0.994 | -1.32 | -1.13 | -0.39 | -0.863 | -1.35 | -1.74 | -0.82 | -0.857 | -0.749 | -0.782 | -0.361 | 1.2
6 | CCTACTGAGCCAAAAAGGTCATTGATGCCGATAA | 3.37 | 4.28 | 3.65 | 4.29 | 1.17 | 4.37 | 1.31 | 2.81 | 0.896 | 1.99 | 0.522 | 1.14 | -0.507 | 0.266 | 3.04 | 4.49 | 2.44 | 4.93 | 2.61 | 3.86
